According to publication PMC5540273 (PLoS ONE, 2017):

The compounds below were run on BRAF.
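Also: kd values determined as follow-up on hits from a single-replicate KINOMEscan panel screen.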

| SMILES | Kd [nM] |
| --- | --- |
| CN(C)CCN(C)C(=O)c1cc(-c2ccncc2)c(-c2ccc(Cl)c(O)c2)o1.Cl.Cl [SB-710397] | 45 |
| Cl.O=C(Nc1cccc(-c2nn3ncccc3c2-c2ccnc(Nc3cccnc3)n2)c1)c1c(F)cccc1F [GSK312879] | 62 |
| Cc1cccc(-c2nc(-c3ccc(S(C)(=O)=O)cc3)sc2-c2ccnc(NCCc3ccccc3)c2)c1 | 81 |
| COC(=O)c1c(-c2ccccc2)c2cc(OC)ccc2c(=O)n1Cc1ccccc1 | 61 |
| COC(=O)c1c(-c2ccccc2)c2cc(C(=O)O)ccc2c(=O)n1Cc1ccccc1 | 50 |
| CC(=O)Nc1nc2cnc(Nc3cc(NC(=O)c4cccc(CCC#N)c4)ccc3C)nc2s1 | > 10000 |

The compounds below were run on BRSK1.

| SMILES | Kd [µM] |
| --- | --- |
| Cc1ccc(NC(=O)Nc2cccc(Cl)c2)cc1-c1ccc(C(=O)Nc2ccncc2)cc1 [GSK1398468] | > 10 |
| O=C(Nc1n[nH]c2nc(-c3nccs3)c(Br)cc12)C1CC1 [SB-742251] | 0.23 |
| CS(=O)(=O)c1ccc(-c2c(-c3ncn[nH]3)sc(N3CCOCC3)c2C#N)cc1 | > 10 |
| O=C(Nc1n[nH]c2nc(-c3nccs3)c(Br)cc12)C1CCCC1 [SB-742609] | 0.43 |
| CCn1c(-c2ccccn2)nc2cnccc21 [SB-736398] | > 10 |
| Cc1ccc(NC(=O)Nc2cc(C(C)(C)C)nn2-c2ccccc2)cc1 [GSK1014915] | > 10 |
